This note sets out measurements from PubChem BioAssay (NCATS).

A number with no mark means an inactive call. Inconclusive results are not listed. Activity calls are given as the source filed them. Calls follow the shape of the dose curve; as a rule, active = well fitted curve in the direction sought with a large enough effect; inconclusive = small, poorly fitted or top-dose-only effect, or another doubt; inactive = no such curve, though single readings can be large; an effect the other way counts as inactive or inconclusive.

For test [1], the target named is Glutathione peroxidase 1 (Homo sapiens) (UniProt P07203). Briefly: Primary qHTS Assay for Inhibitors of Recombinant Selenoprotein Glutathione Peroxidase 1 (GPX1) (AID 1845191). Also: nearly all actives have a fitted effect of over 65% in size. As to activity, negative = inhibition: % is scaled to controls: 0 for no effect and ±100 for the full control effect. Put shortly:
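GPX1 10 nM, GR 100 nM, GSH 1 mM, NADPH 0.5 mM, CHP 0.5 mM (final). 30-min cpd preincubation, RT. Ex340/Em450 read t=0, t=15 min.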
A general note: In qHTS, concentration-response curves come from the screen itself.

In test [2] the target is Phospholipid hydroperoxide glutathione peroxidase GPX4 (Homo sapiens) (UniProt P36969). The test is described as follows: Primary qHTS Assay for Inhibitors of Recombinant Selenoprotein Glutathione Peroxidase 4 (GPX4) (AID 1845192). Also: nearly all actives have a fitted effect of over 65% in size. Put shortly: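 qHTS, GR-coupled: GPX4 200 nM + cpd 30 min RT → GSH 1 mM, NADPH 0.5 mM, GR 100 nM → CHP 0.5 mM start; fluor 340/450 at t0 and t15 min; no-enzyme wells as control.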
Sequence of Phospholipid hydroperoxide glutathione peroxidase GPX4 (Homo sapiens) (P36969 whole entry, looked up): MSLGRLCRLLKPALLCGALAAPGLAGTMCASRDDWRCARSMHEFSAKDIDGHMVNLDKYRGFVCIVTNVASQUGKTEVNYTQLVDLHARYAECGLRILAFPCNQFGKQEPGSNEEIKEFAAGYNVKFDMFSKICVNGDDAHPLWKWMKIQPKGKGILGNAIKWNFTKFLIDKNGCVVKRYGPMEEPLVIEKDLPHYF

Test [3] addresses Luciferin 4-monooxygenase (Photinus pyralis) (UniProt P08659). The test is described as follows: Primary firefly luciferase (FLuc) qHTS assay for identification of artifact compounds. (AID 1845220). Also: nearly all actives have a fitted effect of over 60% in size. Put shortly:
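qHTS, 15 min compound preincubation with substrate (10 uM luciferin, 10 uM ATP) at RT, then 10 nM FLuc; 5 min; luminescence; % inhibition vs no-enzyme/DMSO controls, 4-parameter Hill fit.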

Test [4] is described as follows: Primary fluorescence-based thiol-reactive (MSTI) qHTS assay for identification of artifact compounds. (AID 1845221). Also: nearly all actives have a fitted effect of over 65% in size. Also: potency is read from the fitted curve at half-maximal effect.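 As to activity change, negative = thiol reactive: series mostly up to about 54 µM; thiol-reactive compounds lower the probe fluorescence signal.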 In short, it runs like this:
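Curve-fitted percent inhibition (4-parameter Hill) derived from fluorescence, Ex 525/Em 598 nm, scaled with Acetyl-MSTI and MSTI; 1 h incubation at room temperature.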

Test [5] relates to Nanoluciferase (engineered Oplophorus gracilirostris luciferase). The test is described as follows: Primary Nanoluciferase (NLuc) qHTS assay for identification of artifact compounds. (AID 1845222). Also: series mostly up to about 54 µM. Put shortly: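 Luminescence read-out of secreted NLuc in S16 cell conditioned medium (1:55); compounds tested with 15 min RT preincubation, then Nano-Glo substrate 1:100, 5 min. % inhibition vs no-enzyme and DMSO controls, 4-parameter Hill fit.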

A short description of test [6]: Primary redox qHTS assay for identification of artifact compounds. (AID 1845223).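 Also: 0% = DMSO and 100% = reference compound.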 In short, it runs like this: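 Redox-cycling detection via DTT (250 uM final) oxidation coupled to Amplex Red (25 uM)/HRP (250 mU/mL) in HBSS. 15 min preincubation plus 30 min after DTT, room temperature. Ex/Em 525/598 nm; 4-parameter Hill fit against DMSO and 10 uM DA3003.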

Sequence of Glutathione peroxidase 1 (Homo sapiens) (P07203 whole entry, looked up): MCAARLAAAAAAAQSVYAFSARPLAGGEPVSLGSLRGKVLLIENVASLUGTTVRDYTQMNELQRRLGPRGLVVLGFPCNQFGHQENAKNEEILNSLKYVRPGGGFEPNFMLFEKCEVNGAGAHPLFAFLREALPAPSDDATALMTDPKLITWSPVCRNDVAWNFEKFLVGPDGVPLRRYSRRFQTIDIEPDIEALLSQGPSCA

For `CC(=O)C1=CCC2C3CC=C4CC(O)CC(O)C4(C)C3C(O)CC12C` (stereo not given), the Potency entry in test [1], in test [2], in test [3], in test [4], in test [5] and in test [6] was “inactive” each time.
Regarding `CC(=O)O[C@@H]1[C@@H](OC(C)=O)[C@H](C)O[C@@H](O[C@H]2[C@@H]3C=CO[C@@H](O[C@@H]4O[C@H](CO)[C@@H](O)[C@H](O)[C@H]4O)[C@@H]3[C@@]3(CO)O[C@@H]23)[C@@H]1OC(=O)/C=C/c1ccccc1`, the Potency result in test [1], in test [2], in test [3], in test [4], in test [5] and in test [6] was “inactive” in each case.
For the molecule `Nc1nc(Cl)nc2c1ncn2C1OC(CO)C(O)C1F` (stereo not given), the Potency entry in test [1], in test [2], in test [3], in test [4], in test [5] and in test [6] was “inactive” each time.
As to `C[C@@H]1O[C@@H](O[C@H]2[C@@H]3C=CO[C@@H](O[C@@H]4O[C@H](CO)[C@@H](O)[C@H](O)[C@H]4O)[C@@H]3[C@@]3(CO)O[C@@H]23)[C@H](O)[C@H](OC(=O)/C=C/c2ccccc2)[C@H]1O`, the Potency result in test [1], in test [2], in test [3], in test [4], in test [5] and in test [6] was “inactive” throughout.
`C1=Cc2ccccc2C(=C2CCN(CCCCc3nn[nH]n3)CC2)c2ccccc21`: the Potency result in test [1], in test [2], in test [3], in test [4], in test [5] and in test [6] was “inactive” each time.
With `O=C(NCCO)c1cccc(-c2cc(Nc3ccc(OC(F)(F)F)cc3)ncn2)c1`, the Potency entry in test [1], in test [2], in test [3], in test [4], in test [5] and in test [6] was “inactive” throughout.
As for `CC1(C)OC[C@H](NC(=O)Nc2ccc(Br)cc2Br)[C@H](c2ccccc2)O1`, the Potency result in test [1], in test [2], in test [3], in test [4], in test [5] and in test [6] was “inactive” throughout.
Consider `CNC(=O)c1cc(Oc2ccc(NC(=O)c3cccc(C(F)(F)F)c3)cc2)ccn1`, for which the Potency entry in test [1], in test [2], in test [3], in test [4], in test [5] and in test [6] was “inactive” in each case.
As to `O=C(N[C@H]1CCN(C(=O)c2cc(C(F)(F)F)cc(C(F)(F)F)c2)[C@H](Cc2ccc(Cl)cc2)C1)c1ccnc2ccccc12`, the Potency result in test [1], in test [2], in test [3], in test [4], in test [5] and in test [6] was “inactive” each time.
As to `CN(C)CC#CCCC(=O)C(O)(c1ccccc1)C1CCC1` (stereo not given), the Potency result in test [1], in test [2], in test [3], in test [4], in test [5] and in test [6] was “inactive” in each case.
Take `Cc1cc(Nc2nc(-c3ccccc3)nc3ccccc23)n[nH]1`: the Potency entry in test [1], in test [2], in test [3], in test [4], in test [5] and in test [6] was “inactive” in each case.
As to `COC1CC(O[C@H]2CC[C@]3(C)C4CC[C@]5(C)C(C6=CC(=O)OC6)=CCC56OC46CC[C@@H]3C2)OC(C)C1O[C@@H]1O[C@H](CO[C@@H]2O[C@H](CO)[C@@H](O)[C@H](O)[C@H]2O)[C@@H](O)[C@H](O)[C@H]1O` (stereo not given in full), the Potency result in test [1] and in test [2] was “inactive” throughout. In test [3], the outcome is “inactive [at 11.6 µM]”. The activity change, negative = thiol reactive in test [4] was 101% [at 11.5 µM]. Moreover, in test [5], the activity, negative = inhibition is 0% [at 11.6 µM]. In addition, the redox activity (% of DA3003) in test [6] was 3.85% [at 11.5 µM].
As for `NS(=O)(=O)c1ccc(N2CCN(CC[C@@H]3OCCc4ccccc43)CC2)cc1`, the Potency result in test [1], in test [2], in test [3], in test [4], in test [5] and in test [6] was “inactive” each time.
Turning to `CCCCC1CCC(c2nc(-c3ccncc3)no2)CC1` (stereo not given), the Potency result in test [1], in test [2], in test [3], in test [4], in test [5] and in test [6] was “inactive” throughout.
Turning to `C=C(C)C(=O)OC1CC(CO)CCC/C(CO)=C/C2OC(=O)C(=C)C21` (stereo not given), the Potency entry in test [1], in test [2], in test [3], in test [4], in test [5] and in test [6] was “inactive” throughout.
Regarding `CCN1C(C)(C)CC(Oc2ccc(C(=O)Nc3ccc(NC(=O)Nc4cc(C(C)(C)C)on4)cc3)nc2)CC1(C)C`, the Potency entry in test [1], in test [2], in test [3], in test [4], in test [5] and in test [6] was “inactive” throughout.
`COC(=O)CC[C@@H](C)C1CCC2C3CCC4C[C@H](OC(C)=O)CCC4(C)C3C[C@H](O)C21C` (stereo not given in full): the Potency entry in test [1], in test [2], in test [3], in test [4], in test [5] and in test [6] was “inactive” throughout.
Consider `O=C(Nc1cccc(C(F)(F)F)c1)Nc1ccc(Br)cc1-c1nn[nH]n1`, for which the Potency entry in test [1], in test [2], in test [3], in test [4], in test [5] and in test [6] was “inactive” each time.
Regarding `CC(=O)OC1[C@H]2[C@@H](C[C@@H](C)[C@@H]3C=CC(=O)[C@@]13C)OC(=O)[C@@H]2C` (stereo not given in full), the Potency entry in test [1], in test [2], in test [3], in test [5] and in test [6] was “inactive” throughout. The Potency in test [4] is 23.8 µM (active).
With `CCC(C)C(=O)OC12C(OC(C)=O)C(C)C3(O)C(C=C(CO)CC4(O)C(=O)C(C)=CC43)C1C2(C)C` (stereo not given), the Potency result in test [1], in test [2], in test [3], in test [4], in test [5] and in test [6] was “inactive” throughout.
In the case of `O=C(NCc1nc2ccccc2c(=O)n1-c1ccc(F)cc1)Nc1ccc(Cl)c(C(F)(F)F)c1`, the Potency result in test [1], in test [2], in test [3], in test [4], in test [5] and in test [6] was “inactive” throughout.
As for `Nc1nc(OCc2cc(Br)cs2)c2[nH]cnc2n1`, the Potency entry in test [1], in test [2], in test [3], in test [4], in test [5] and in test [6] was “inactive” in each case.
In the case of `CN(C)CCn1cc(-c2ccc(F)cc2)c(-n2cccc2)n1`, the Potency result in test [1], in test [2], in test [3], in test [4], in test [5] and in test [6] was “inactive” throughout.
In the case of `CC(C)OC(=O)N1CCC(Oc2ncnc3c2cnn3-c2ccc(S(C)(=O)=O)cc2F)CC1`, the Potency entry in test [1], in test [2], in test [3], in test [4], in test [5] and in test [6] was “inactive” each time.
Turning to `C=C1C(=O)O[C@@H]2[C@H]1CCC(C)=C(CCC(=O)O)[C@@]2(C)O`, the Potency entry in test [1], in test [2], in test [3], in test [4], in test [5] and in test [6] was “inactive” in each case.
